One assay concerns THRa:RXRa (NR concentration 90 nM, RXRa partner concentration 90 nM). The assay is described as follows: PBM binding z-score (relative to random genomic background probes); higher = stronger binding; sequences stand for … in GC…GCGATTGACAGCGTAGAATGAAGG
A digest of the protocol: (§1)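 Custom Agilent 4×180K protein-binding microarrays carried double-stranded probes, each with a 34-nt variable region. These regions held direct-repeat seeds, single-nucleotide variants, half-site ablations and random human genomic background sequences. Ligand-free nuclear receptor dimers were incubated on the arrays for 1 h, antibodies against each partner (one per run) detected binding, and scanned fluorescence was regression-normalized. Binding z-scores take the random background probes as reference.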
For ACTAGTTGGTCAGCTGAGGTCACAGACAATTCGG, the PBM binding z-score stood at 4.99.

AACACAGGGTCATCGTAGGCCAGAGTACGCACAG displayed a PBM binding z-score of 4.5.

The sequence TAGCCTAGCTCATTGGGCCAGTATAGTACGCATC registered a PBM binding z-score of -0.611.

The sequence CCTACTGGGCCACGAGAGGTCATTGATTCAGTGA came in with a PBM binding z-score of 4.

Regarding TTACCAAGTTGAAAGGTCGTTGATGCACGCCTTG, the PBM binding z-score came out at 1.92.

With ACTATTAGTTGAGACGAGGACAACCGATAGGTTG, the PBM binding z-score was determined as 3.9.

In turn, CCTAGCAGGCCGGGGTCACTCAAGCATTTCGCTT yielded a PBM binding z-score of 3.89.

Sequence TCATATAGGTAAAGGTGAAGGTCGAACGATATGA gave a PBM binding z-score of 1.82.

CCTACTGGGCCATTAGGTCATTGATATCAACGTT: the PBM binding z-score is 2.63.

With ACAGACAGTTGATGAAGGTAACTCAGGCTATCAT, the PBM binding z-score was 0.764.

GCTGCTAGGTCAACTGATAGTCAGCTAAAGCTCG had a PBM binding z-score of 2.74.

Sequence TAGCCTAGCTCATGGGCCAGTATACCACGCGAAC came in with a PBM binding z-score of -0.643.

On to AGAATGAGGTTATTAAGAACAGGGAATTGCGGTC, for which the PBM binding z-score is 2.23.

As for ATCTCTAGGTAAAAGTTCACTGAATCCCGAGGAT, the PBM binding z-score came to 2.01.

Take GATACAGGGTCAAGGCGAGAGTACGCGTATTGAT: the PBM binding z-score was determined as 3.32.

AGAATGAGGTTATTAAGATCAGGAAATTGCGGTC gave a PBM binding z-score of 2.06.

GCTAGCAGTCCATTTGGGTCACTCAATGACGGGC came in with a PBM binding z-score of 1.82.

Regarding CCAGATAGGTGAAAGGTAACTCAGTCTGGTACGC, the PBM binding z-score is 0.97.

In turn, ATCGAAAGGTCGACGAGGCGAGTATACACCGTTT came in with a PBM binding z-score of 2.48.

The sequence CTCGAAAGGTCGGGCTCAGGTGAGTATACCAAAC gave a PBM binding z-score of 3.46.

In the case of CGAACTAGGTCAAGGATAGTGAATCTCCGCACGC, the PBM binding z-score came out at 2.67.

As to ATATGTAGGTTATCGGGTCATTCGGTTTGCGCAT, the PBM binding z-score was 3.28.

For the sequence ATCTCTAGGTAAGACTCAGTGCAGTGAAGAACGC, the PBM binding z-score was found to be 0.285.

As for CGTCCAAGGGCAGAGAGGTCAGTGAATGCCGAGT, the PBM binding z-score came to 2.68.

In turn, AATACAGGGTCATCGTAGGCCACAGTACGCACAG gave a PBM binding z-score of 4.93.

For ATCTCTAGGTAAGAGTCAGTTCAGTGAAGAACGC, the PBM binding z-score was determined as 0.853.

Regarding AGAACGAGGGCAATGAGTTGATAGCCCGGGTGGC, the PBM binding z-score came to 0.913.

In turn, TCTGCTCGGTCAACGATGGTCAGCTAATCTGCTA came in with a PBM binding z-score of 0.269.

Sequence AGTCAAAGTTCACTAGGTAACGTAGGATTCAGCT registered a PBM binding z-score of 1.98.

As to TCTGCTAGGTCAGTTGGTCATCTAACGAGCTGCC, the PBM binding z-score was found to be 1.63.

On to CCTAGCAGGACAATCTGGGTCACTCAAGGCTTGA, for which the PBM binding z-score came to 3.07.

Take CCTACTGGGCCAACGTCATTGATCAGTCAAAGCA: the PBM binding z-score was -0.204.

On to CACACAGGGTCAGCTAGGCCAGAGTAGGGACGGC, for which the PBM binding z-score came out at 3.04.

The sequence GCTTACGGGTCGAAGGTTATAGCATGAATAGAAT registered a PBM binding z-score of 1.55.

CCTGGTTGGTCAGGAGGTCACACACCGGATATGA yielded a PBM binding z-score of 3.37.

Turning to CAAACTAGGTCACACAGGTCAAAGTCCGTGCGTA, the PBM binding z-score is 4.13.

Regarding CCTACTGGGCCAAAAAGGTCATCGATGCCGATAA, the PBM binding z-score is 3.28.

In turn, GCTGCTAGCTCAACTGATGGTCAGCTAAAGCTCG yielded a PBM binding z-score of -0.877.

Consider GCGACTGGGGCAAAGCATGTTACCATAAGGTTGG, for which the PBM binding z-score came to 0.269.

The subject of the next assay is THRa homodimer (NR concentration 90 nM). The assay is described as above. The method in brief:
as §1
For ACTAGTTGGTCAGCTGAGGTCACAGACAATTCGG, the PBM binding z-score was 5.44.

The sequence AACACAGGGTCATCGTAGGCCAGAGTACGCACAG showed a PBM binding z-score of 1.69.

For TAGCCTAGCTCATTGGGCCAGTATAGTACGCATC, the PBM binding z-score is -0.587.

As to CCTACTGGGCCACGAGAGGTCATTGATTCAGTGA, the PBM binding z-score was found to be 1.33.

The sequence TTACCAAGTTGAAAGGTCGTTGATGCACGCCTTG showed a PBM binding z-score of -0.189.

Sequence ACTATTAGTTGAGACGAGGACAACCGATAGGTTG returned a PBM binding z-score of 2.56.

Regarding CCTAGCAGGCCGGGGTCACTCAAGCATTTCGCTT, the PBM binding z-score was 2.05.

With TCATATAGGTAAAGGTGAAGGTCGAACGATATGA, the PBM binding z-score worked out at 0.00279.

Regarding CCTACTGGGCCATTAGGTCATTGATATCAACGTT, the PBM binding z-score was found to be 2.27.

The sequence ACAGACAGTTGATGAAGGTAACTCAGGCTATCAT showed a PBM binding z-score of 0.154.

As for GCTGCTAGGTCAACTGATAGTCAGCTAAAGCTCG, the PBM binding z-score worked out at 0.622.

For the sequence TAGCCTAGCTCATGGGCCAGTATACCACGCGAAC, the PBM binding z-score was -0.48.

With AGAATGAGGTTATTAAGAACAGGGAATTGCGGTC, the PBM binding z-score turned out to be 0.503.

As for ATCTCTAGGTAAAAGTTCACTGAATCCCGAGGAT, the PBM binding z-score was 0.473.

Consider GATACAGGGTCAAGGCGAGAGTACGCGTATTGAT, for which the PBM binding z-score turned out to be 1.11.

Sequence AGAATGAGGTTATTAAGATCAGGAAATTGCGGTC returned a PBM binding z-score of 0.497.

With GCTAGCAGTCCATTTGGGTCACTCAATGACGGGC, the PBM binding z-score turned out to be 0.507.

Take CCAGATAGGTGAAAGGTAACTCAGTCTGGTACGC: the PBM binding z-score is 0.0815.

ATCGAAAGGTCGACGAGGCGAGTATACACCGTTT had a PBM binding z-score of -0.128.

As for CTCGAAAGGTCGGGCTCAGGTGAGTATACCAAAC, the PBM binding z-score was determined as 1.06.

CGAACTAGGTCAAGGATAGTGAATCTCCGCACGC displayed a PBM binding z-score of 1.35.

ATATGTAGGTTATCGGGTCATTCGGTTTGCGCAT gave a PBM binding z-score of 2.94.

ATCTCTAGGTAAGACTCAGTGCAGTGAAGAACGC: the PBM binding z-score was determined as 0.26.

The sequence CGTCCAAGGGCAGAGAGGTCAGTGAATGCCGAGT gave a PBM binding z-score of 0.704.

AATACAGGGTCATCGTAGGCCACAGTACGCACAG had a PBM binding z-score of 1.72.

For ATCTCTAGGTAAGAGTCAGTTCAGTGAAGAACGC, the PBM binding z-score came to 0.649.

AGAACGAGGGCAATGAGTTGATAGCCCGGGTGGC registered a PBM binding z-score of -0.362.

TCTGCTCGGTCAACGATGGTCAGCTAATCTGCTA registered a PBM binding z-score of -0.89.

The sequence AGTCAAAGTTCACTAGGTAACGTAGGATTCAGCT yielded a PBM binding z-score of 0.256.

Consider TCTGCTAGGTCAGTTGGTCATCTAACGAGCTGCC, for which the PBM binding z-score stood at 0.119.

On to CCTAGCAGGACAATCTGGGTCACTCAAGGCTTGA, for which the PBM binding z-score came to 0.761.

CCTACTGGGCCAACGTCATTGATCAGTCAAAGCA: the PBM binding z-score was -0.526.

CACACAGGGTCAGCTAGGCCAGAGTAGGGACGGC displayed a PBM binding z-score of 0.987.

In turn, GCTTACGGGTCGAAGGTTATAGCATGAATAGAAT yielded a PBM binding z-score of -0.161.

CCTGGTTGGTCAGGAGGTCACACACCGGATATGA gave a PBM binding z-score of 2.1.

Sequence CAAACTAGGTCACACAGGTCAAAGTCCGTGCGTA gave a PBM binding z-score of 2.13.

Consider CCTACTGGGCCAAAAAGGTCATCGATGCCGATAA, for which the PBM binding z-score came to 0.651.

On to GCTGCTAGCTCAACTGATGGTCAGCTAAAGCTCG, for which the PBM binding z-score is -1.48.

Consider GCGACTGGGGCAAAGCATGTTACCATAAGGTTGG, for which the PBM binding z-score is -0.43.

For the origin of these results see the supplement of paper PMC6555819.
